Reference: PubChem BioAssay AID1159580 (chemical genetic matrix, 2015)
About 2,000 (36%) of roughly 5,500 compounds were called active. About 18% were inconclusive and are not listed. Rule as the data show it: active = normalized growth mostly below about 0.91 (no sharp cut-off); inconclusive = no clear call, values can overlap the other calls; inactive = mostly above about 0.92. The list shows a part of the results.

Experiment: chemical genetic growth profiling, strain panel (AID 1159580);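 also: tested at 20 µM; growth read once vehicle control cultures reached saturation at 30 °C; 1 = growth at the plate median or of vehicle wells; lower values mean less growth of the strain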
Conditions: S. cerevisiae deletion strains, growth OD

Measured: normalized growth

S=C(Nc1ccc(Cl)cc1Cl)N(c1cccc(Cl)c1)c1nc2ccccc2s1
inactive: locus YAR019C, strain CDC15, hits give low values 0.956 | locus YBL105C, strain PKC1, hits give low values 0.96 | locus YBR135W, strain CKS1, hits give low values 0.951 | locus YBR136W, strain MEC1, hits give low values 0.962 | locus YBR160W, strain CDC28, hits give low values 0.964 | locus YDL017W, strain CDC7, hits give low values 0.96 | locus YDL028C, strain MPS1, hits give low values 0.963 | locus YDL101C, strain DUN1, hits give low values 0.987 | locus YDL108W, strain KIN28, hits give low values 0.955 | locus YDL132W, strain cdc53, hits give low values 0.967 | locus YDL214C, strain PRR2, hits give low values 0.821 | locus YDR052C, strain DBF4, hits give low values 0.964 | locus YDR054C, strain cdc34, hits give low values 0.955 | locus YDR226W, strain ADK1, hits give low values 0.954 | locus YDR477W, strain SNF1, hits give low values 0.778 | locus YER123W, strain YCK3, hits give low values 0.778 | locus YER133W, strain GLC7, hits give low values 0.765 | locus YFL009W, strain cdc4, hits give low values 0.951 | locus YFL029C, strain CAK1, hits give low values 0.962 | locus YFR003C, strain YPI1, hits give low values 0.961 | locus YFR019W, strain FAB1, hits give low values 0.878 | locus YFR028C, strain CDC14, hits give low values 0.949 | locus YGR040W, strain KSS1, hits give low values 0.785 | locus YGR052W, strain FMP48, hits give low values 0.846 | locus YGR092W, strain DBF2, hits give low values 0.598 | locus YHR079C, strain IRE1, hits give low values 0.779 | locus YHR082C, strain KSP1, hits give low values 0.871 | locus YHR205W, strain SCH9, hits give low values 0.778 | locus YIL147C, strain SLN1, hits give low values 0.963 | locus YJL095W, strain BCK1, hits give low values 0.75 | locus YJL128C, strain PBS2, hits give low values 0.933 | locus YJL157C, strain FAR1, hits give low values 0.794 | locus YJR016C, strain ILV3, hits give low values 0.955 | locus YJR066W, strain TOR1 (second series), hits give low values 0.714 | locus YJR066W, strain TOR1, hits give low values 0.777 | locus YKL048C, strain ELM1, hits give low values 0.885 | locus YKL067W, strain YNK1, hits give low values 0.835 | locus YKL101W, strain HSL1, hits give low values 0.823 | locus YKL193C, strain SDS22, hits give low values 0.957 | locus YKL203C, strain TOR2, hits give low values 0.849 | locus YLR133W, strain CKI1, hits give low values 0.783 | locus YLR403W, strain SFP1, hits give low values 0.664 | locus YML070W, strain DAK1, hits give low values 0.795 | locus YMR001C, strain CDC5, hits give low values 0.951 | locus YMR205C, strain PFK2 (second series), hits give low values 0.82 | locus YMR277W, strain FCP1, hits give low values 0.95 | locus YNL006W, strain LST8, hits give low values 0.955 | locus YNL020C, strain ARK1, hits give low values 0.763 | locus YNL161W, strain CBK1, hits give low values 0.949 | locus YNL183C, strain NPR1, hits give low values 0.817 | locus YNL207W, strain RIO2, hits give low values 0.955 | locus YNL222W, strain SSU72, hits give low values 0.963 | locus YNL307C, strain MCK1 (second series), hits give low values 0.784 | locus YOL078W, strain AVO1, hits give low values 0.957 | locus YOL136C, strain PFK27, hits give low values 0.816 | locus YOR061W, strain CKA2, hits give low values 0.712 | locus YOR119C, strain RIO1, hits give low values 0.811 | locus YOR231W, strain MKK1, hits give low values 0.809 | locus YOR329C, strain SCD5, hits give low values 0.962 | locus YPL031C, strain PHO85, hits give low values 0.734 | locus YPL153C, strain RAD53, hits give low values 0.811 | locus YPL204W, strain HRR25, hits give low values 0.719 | locus YPL209C, strain IPL1, hits give low values 0.96 | locus YPR025C, strain CCL1, hits give low values 0.961 | locus YPR106W, strain ISR1, hits give low values 0.961 | locus YPR111W, strain DBF20, hits give low values 0.949 | strain NNK1, hits give low values 0.951 | strain TSCII, hits give low values 0.954
active: locus YHR030C, strain SLT2, hits give low values 0.674 | locus YLR113W, strain HOG1, hits give low values 0.743 | locus YPL256C, strain CLN2, hits give low values 0.791
